Source: PubChem BioAssay (NCI)
The panel holds about 79,000 compounds, 15% with a hit somewhere; the sample as a whole holds those more often. Values without a mark were called inactive. Active and inactive are the calls of the source. Cut-off read from the data, not from the text of the source: active = growth inhibition above about 70%; inactive = the rest.

Assay: NCI Yeast Anticancer Drug Screen. Data for the rad50 strain (AID 155);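 note: 0% = growth of vehicle-only cultures of the same strain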
Settings: S. cerevisiae rad50 strain growth inhibition; at 50.0 µM; active compounds read high
How it was run: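 Inhibition values express reduced yeast growth in compound-treated cultures relative to vehicle-treated controls.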
CCOC(=O)CCC(NC(=O)c1ccc(Nc2nc3ccccc3nc2-c2cccs2)cc1)C(=O)OCC (stereo not given) gave a growth inhibition of 7.1%. O=C(O)CC(NC(=O)c1cnc2ccccc2n1)C(=O)O (stereo not given) gave a growth inhibition of -3.65%. Work on C[C@]12CCC(=O)C=C1CC[C@@H]1C2CC[C@]2(C)Nc3[nH]ncc3CC12 (stereo not given in full) yielded a growth inhibition of -22.2%. With CC1OC(OC2C(Oc3cc(O)c4c(=O)cc(-c5ccc(O)cc5)oc4c3)OC(CO)C(O)C2O)C(O)C(O)C1O (stereo not given) the growth inhibition was -6.15%. Work on CC1(C)Cc2ccccc2C(C)(Cl)C(=O)N1 (stereo not given) yielded a growth inhibition of -10.8%. For CC(C)CCCC(C)C1CCC2C3CCC4CC(=O)/C(=C\O)CC4(C)C3CCC12C (stereo not given), the growth inhibition was 70.3% (active). O=C(c1ccc(Cl)cc1)C1C(c2ccccc2)C1[N+](=O)[O-] (stereo not given) showed a growth inhibition of 11.2%. Compound CCOP(C)(=O)/C(Cc1ccc(OC)c(OC)c1)=N\O (stereo not given) has a growth inhibition of -21.4%. Compound NNC(=O)c1c(-c2cccnc2)cnc2ccccc12 has a growth inhibition of -29.4%. In the case of O=C(Nc1nc(=S)[nH][nH]1)C(=O)C1C(=O)Nc2ccccc2S1=O (stereo not given), the growth inhibition is reported as 3.45%. CCCCCCC#CC(=O)OCCCC showed a growth inhibition of -9.8%. With Cc1ccc(C(=O)OCc2ccccc2CN2CCCCC2)cc1 the growth inhibition was 1.6%. For Cc1cc(S(=O)(=O)NC(=NCC(=O)NN)NN)c(S)cc1Cl, the growth inhibition was -9.85%. Compound Cc1nc2[nH]cc(-c3ccccc3)c2c(=N)n1-c1ccc(F)cc1 has a growth inhibition of -7.45%. For COc1cc(=O)cc2n(-c3cc(OC)c(O)c(OC)c3)c3ccccc3nc1-2, the growth inhibition was 23.6%. [Cl][Sm]([Cl])[Cl] showed a growth inhibition of 17.9%. In the case of CCOC(=O)CNC(=O)CCC(=O)OC, the growth inhibition is reported as -11%. For O=C(O)c1ccc2c(c1)Cc1ccccc1-2, the growth inhibition was 30.5%. Work on Nc1ncc2c(ncn2CC(O)CO)n1 (stereo not given) yielded a growth inhibition of -24.6%. Work on N#Cc1c(Br)n(C2OC(CO)C(O)C2O)c2ncncc12 (stereo not given) yielded a growth inhibition of 1.5%. Compound Oc1cccc(C(c2ccccc2)c2ccccc2)c1 has a growth inhibition of -0.6%. With CC(C)=CC1C(C(=O)O)C1(C)C (stereo not given) the growth inhibition was 5.55%. With Oc1ccc2c(c1)c1ccccc1c1ncccc21 the growth inhibition was 46%. Work on CC(C)(SC(=N)N)B(O)O yielded a growth inhibition of -3.2%. O=C(Nc1cccc(Cl)c1)c1cc2cc(N=Nc3ccc(Br)cc3)ccc2oc1=O gave a growth inhibition of 36.4%. Work on CCCC(CCC)(CCC)CCN(C)C yielded a growth inhibition of -6.85%. For Cn1nc2ccccc2cc1=O, the growth inhibition was 20.7%. Compound COc1nc(NC2OC(CO)C(O)C(O)C2O)c(C(C)=O)c(=O)n1C (stereo not given) has a growth inhibition of 12.2%. For CC(=O)CC(=O)N1CCC(C)CC1, the growth inhibition was 20.4%. In the case of COc1cc2cnc3c4ccccc4ccc3c2cc1OC, the growth inhibition is reported as -48.5%. For NCCSCCC(=O)O, the growth inhibition was -0.25%. COc1ccc(C2CC(c3c(C)nn(-c4ccccc4)c3-c3ccc(C)cc3O)=NN2c2ccccc2)cc1 (stereo not given) showed a growth inhibition of -3.95%. With CCc1cn(C2CC(CO)C(CO)S2)c(=O)[nH]c1=O (stereo not given) the growth inhibition was -5.5%. Work on CSc1ccc(NC(=O)Nc2ccc(Nc3ccccc3)cc2)cc1 yielded a growth inhibition of -0.95%. COc1cc(NC(C)CCCN)c2nccc(C)c2c1 (stereo not given) gave a growth inhibition of 16.2%. Compound C/C=C/C(=O)OCCCCCCCCCCCCCCCCCC has a growth inhibition of 13.7%. For O=C1OCC(c2ccccc2)(c2ccccc2)C(=O)N1O, the growth inhibition was 18.4%. Oc1cccnc1CN1CCOCC1 gave a growth inhibition of -3.55%. In the case of Cc1ccc(N)cc1S(=O)(=O)O, the growth inhibition is reported as 29.8%. O=[N+]([O-])c1ccc2c(c1)Cc1cc([N+](=O)[O-])ccc1-2 gave a growth inhibition of -12.3%.
